Data taken from PubChem BioAssay (NCATS).
Values joined by “and” are separate entries in the source; they are usually repeats but may differ in a detail not shown here. Equal values may be shown once. Inconclusive results are not listed. Active and inactive are the calls of the source. Unless noted, the call rests on the fitted dose curve; in most records, active means well fitted curve in the direction sought with a large enough effect; inconclusive means small, poorly fitted or top-dose-only effect, or another doubt; inactive means no such curve, though single readings can be large; an effect the other way counts as inactive or inconclusive.

Assays:
[1] = MultiTox-Fluor Cytotoxicity Assay - LYMP1-001 - Dead Cells (AID 946)
Procedure, shortened: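 Cytotoxicity as increased dead-cell protease fluorescence (bis-AAF-R110, 485/520 nm), read 60 min after MultiTox-Fluor reagent. Human lymphoblastoid line exposed 16 h; Hill-fitted AC50, with DMSO as 0% and 15 uM tetraoctylammonium bromide as 100%.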

[2] = Cell Viability - LYMP1-002 - Assay at 16 hr (AID 948);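 further: 0% = DMSO alone and full effect = 92 µM tetraoctylammonium bromide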
Procedure, shortened: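 LYMP1-002 human lymphoblastoid cells, 2500/well; 5 hr 37 C; cpd 16 hr 37 C; CellTiter-Glo 30 min RT; luminescence (ATP). Concentration-response, Hill-fit AC50. Pos ctrl tetraoctylammonium bromide.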

[3] = MultiTox-Fluor Cytotoxicity Assay - LYMP1-003 - Dead Cells (AID 961); further: nearly all actives have a fitted effect of over 70% in size
Procedure, shortened: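 Dead-cell protease release, detected as bis-AAF-R110 fluorescence at 485/520 nm, was measured in LYMP1-003 cells after 16 h compound treatment at 37 C. AC50 values came from Hill-modeled qHTS curves normalized to DMSO (0%) and 15 uM tetraoctylammonium bromide (100%).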

[4] = Cell Viability - LYMP1-003 - Assay at 24 hr (AID 963);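 further: plate controls were DMSO only for no effect and tetraoctylammonium bromide positive control for full effect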
Procedure, shortened: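 Cytotoxicity is scored as a concentration-dependent fall in ATP-linked luciferase signal in human lymphoblastoid LYMP1-003 cells treated 24 hr at 37 C in complete culture medium.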

[5] = Cell Viability - LYMP1-003 - Assay at 40 hr (AID 964); further: series mostly up to about 92 µM; on the % scale 0 is the no-effect control and ±100 the full control effect; nearly all actives have a fitted effect of over 60% in size
Procedure, shortened: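 Luminescent ATP signal (CellTiter-Glo) served as the viability read-out after 40 hr compound treatment of human lymphoblastoid LYMP1-003 cells at 37 C. Decreases in ATP were fitted with the Hill equation to give AC50.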

[6] = Cell Viability - LYMP2-003 (AID 965);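 further: cells exposed to compounds for 24 h before reading; 0% = DMSO only and full effect = 92 µM tetraoctylammonium bromide; nearly all actives have a fitted effect of over 50% in size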
Procedure, shortened: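 CellTiter-Glo luminescence (cellular ATP) after 24 h compound exposure at 37 C in complete medium; 2500 cells/well, 5 h settling beforehand. Concentration-response fitted to standard Hill equation for AC50. Tetraoctylammonium bromide served as positive control.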

[7] = Cell Viability - LYMP2-004 (AID 966);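 further: plate controls were DMSO only for no effect and tetraoctylammonium bromide control for full effect; nearly all actives have a fitted effect of over 65% in size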
Procedure, shortened: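 qHTS cytotoxicity: human lymphoblastoid line, 24 hr compound treatment, 37 C, complete medium. Viability read as cellular ATP via luciferase luminescence; tetraoctylammonium bromide served as positive control.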

[8] = Cell Viability - LYMP2-011 (AID 969);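 further: 0% = DMSO only and full inhibition = 92 µM tetraoctylammonium bromide; nearly all actives have a fitted effect of over 60% in size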
Procedure, shortened: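 In this qHTS cytotoxicity format, compounds are tested across concentrations on human lymphoblastoid cells in complete medium for 24 hours at 37 C. Viability is taken as cellular ATP measured by luciferase luminescence.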

[9] = Cell Viability - LYMP2-015 (AID 971);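 further: 0% = DMSO only and full effect = 92 µM tetraoctylammonium bromide; nearly all actives have a fitted effect of over 55% in size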
Procedure, shortened: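 Cells are seeded at 2500 per well and incubated 5 hr at 37 C. Compounds are added across a concentration series for 24 hr at 37 C. CellTiter-Glo is added, and luminescence is read after 30 min at room temperature.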

[10] = Cell Viability - LYMP2-023 (AID 975);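 further: series mostly up to about 92 µM; plate controls were DMSO only for no effect and 92 µM tetraoctylammonium bromide control for full effect; nearly all actives have a fitted effect of over 55% in size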
Procedure, shortened: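 Steps: seed 2500 human lymphoblastoid cells per well, incubate 5 hr at 37 C, add compound for 24 hr at 37 C, add CellTiter-Glo, hold 30 min at room temperature, read luminescence. AC50 derived by Hill modelling.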

[11] = Cell Viability - LYMP2-025 (AID 976);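 further: series mostly up to about 92 µM; plate controls were DMSO only for no effect and tetraoctylammonium bromide control for full effect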
Procedure, shortened: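 Acute cytotoxicity is scored as a concentration-dependent fall in intracellular ATP, measured by luciferase luminescence, in human lymphoblastoid LYMP2-025 cells exposed to compound for 24 hours at 37 C. AC50 values come from standard Hill fits.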

[12] = Cell Viability - LYMP2-002 (AID 977);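 further: series mostly up to about 92 µM; plate controls were DMSO only for no effect and 92 µM tetraoctylammonium bromide for full effect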
Procedure, shortened: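 In this qHTS viability screen, 2500 human lymphoblastoid cells per well receive compound for 24 hr at 37 C, and luciferase-based ATP luminescence gives the viability signal. Tetraoctylammonium bromide serves as positive control.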

[13] = Cell Viability - LYMP2-006 (AID 978); further: series mostly up to about 92 µM; on the % scale 0 is the no-effect control and ±100 the full control effect; nearly all actives have a fitted effect of over 60% in size
Procedure, shortened: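 qHTS, 1536-well; 2500 cells/well, 5 hr 37 C; cpd 24 hr 37 C; CellTiter-Glo 30 min RT; luminescence. Tetraoctylammonium bromide pos. ctrl. AC50 via Hill eqn.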

[14] = Cell Viability - LYMP2-008 (AID 980); further: on the % scale 0 is the no-effect control and ±100 the full control effect; nearly all actives have a fitted effect of over 60% in size
Procedure, shortened: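 Cells seeded at 2500/well and rested 5 hr at 37 C; compounds added over a concentration range and incubated 24 hr at 37 C; CellTiter-Glo added, 30 min at room temperature; luminescence read and AC50 fitted with Hill model.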

[15] = Cell Viability - LYMP2-012 (AID 982);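 further: cellular ATP by luciferase luminescence where a drop means cytotoxicity; cells exposed to compound for one day before reading; 0% = DMSO only and full loss = 92 µM tetraoctylammonium bromide; nearly all actives have a fitted effect of over 55% in size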
[16] = Cell Viability - LYMP2-014 (AID 983);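 further: series mostly up to about 92 µM; plate controls were DMSO only for no effect and 92 µM tetraoctylammonium bromide for full effect; nearly all actives have a fitted effect of over 50% in size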
Procedure, shortened: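 Cells are plated at 2500/well and left 5 hr at 37 C. Compounds are added across a concentration range and incubated 24 hr at 37 C in complete medium. CellTiter-Glo is added, and luminescence is read after 30 min at room temperature.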

[17] = Cell Viability - LYMP2-020 (AID 986);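 further: series mostly up to about 92 µM; plate controls were DMSO only for no effect and tetraoctylammonium bromide at 92 µM for full effect; nearly all actives have a fitted effect of over 55% in size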
Procedure, shortened: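 Seed 2500 cells per well and incubate 5 hr at 37 C. Add compounds at a concentration series and incubate 24 hr at 37 C. Add CellTiter-Glo, wait 30 min at RT, read luminescence, and fit a Hill curve for AC50.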

[18] = Cell Viability - LYMP1-002 - Assay at 40 hr (AID 994)
Procedure, shortened: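 Cells are plated at 2500 per well and rested 5 hr at 37 C. Compounds are added and incubated 40 hr at 37 C. CellTiter-Glo reagent is added for 30 min at room temperature before luminescence is read.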

[19] = biological target: Peroxisome proliferator-activated receptor delta (Homo sapiens) (UniProt Q03181); assay: qHTS assay for small molecule agonists of peroxisome proliferator-activated receptor delta signaling (AID 588534; calls by dose curve;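 further: 0% = DMSO basal wells and 100% = positive control agonist at 10 µM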)
Procedure, shortened: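 Agonist-mode qHTS; reporter cells, 5 hrs 37 C pre-incubation; compound titration, 18 hrs 37 C; CCF4 dye, 2 hrs RT; fluorescence read. EC50/efficacy via Hill fit.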

[20] = biological target: Retinoic acid receptor RXR-alpha (Homo sapiens) (UniProt P19793); assay: qHTS assay for small molecule antagonists of retinoid X receptor alpha signaling (AID 588546; active means well fitted inhibition curve with a large enough effect in the signal ratio, with a control signal flat, not every such curve was filed as active; the % refers to the signal ratio;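 further: cells stimulated with 9-cis-retinoic acid as agonist; on the % scale 0 is the no-effect control and ±100 the full control effect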); conditions: HEK293T RXRa-UAS-bla, beta-lactamase ratio, antagonist mode
Procedure, shortened: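 Beta-lactamase reporter inhibition, read as CCF4 fluorescence ratio (ex 405, em 460/530 nm) after 2 h at RT. HEK293T UAS-bla cells, 2500/well, were stimulated with 9-cis-RA at 500 or 100 nM final alongside test compound for 18 h at 37 C.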

Sequence of Retinoic acid receptor RXR-alpha (Homo sapiens) (P19793 whole entry, looked up): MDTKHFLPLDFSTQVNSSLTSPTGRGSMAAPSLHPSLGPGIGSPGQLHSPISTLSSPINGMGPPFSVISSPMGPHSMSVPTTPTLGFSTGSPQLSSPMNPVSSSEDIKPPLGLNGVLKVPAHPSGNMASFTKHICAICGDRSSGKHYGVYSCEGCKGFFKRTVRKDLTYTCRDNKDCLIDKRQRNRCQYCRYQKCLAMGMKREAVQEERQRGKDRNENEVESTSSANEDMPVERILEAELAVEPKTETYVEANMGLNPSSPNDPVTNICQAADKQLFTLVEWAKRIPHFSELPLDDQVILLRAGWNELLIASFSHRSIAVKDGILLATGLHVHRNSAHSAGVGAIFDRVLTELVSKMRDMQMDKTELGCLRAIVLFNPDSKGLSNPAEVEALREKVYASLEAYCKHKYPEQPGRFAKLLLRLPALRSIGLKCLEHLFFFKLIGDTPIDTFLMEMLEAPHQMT
Sequence of Peroxisome proliferator-activated receptor delta (Homo sapiens) (Q03181 whole entry, looked up): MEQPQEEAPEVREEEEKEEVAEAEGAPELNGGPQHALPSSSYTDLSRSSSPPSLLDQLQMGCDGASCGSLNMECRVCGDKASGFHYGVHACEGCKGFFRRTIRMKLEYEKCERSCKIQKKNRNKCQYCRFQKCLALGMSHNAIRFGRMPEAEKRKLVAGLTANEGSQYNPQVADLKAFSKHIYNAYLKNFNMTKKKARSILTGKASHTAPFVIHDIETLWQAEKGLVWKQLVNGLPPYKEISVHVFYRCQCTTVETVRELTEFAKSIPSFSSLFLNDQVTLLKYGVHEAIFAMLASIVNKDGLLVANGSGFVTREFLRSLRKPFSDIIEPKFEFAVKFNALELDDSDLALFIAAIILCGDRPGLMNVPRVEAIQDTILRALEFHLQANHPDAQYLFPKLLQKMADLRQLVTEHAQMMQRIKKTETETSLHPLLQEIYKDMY

Cc1ccc2ccccc2c1
inactive: Potency [1] | Potency [2] | Potency [3] | Potency [4] | Potency [5] | Potency [6] | Potency [7] | Potency [8] | Potency [9] | Potency [10] | Potency [11] | Potency [12] | Potency [13] | Potency [14] | Potency [15] | Potency [16] | Potency [17] | Potency [18] | outcome [19] | max response [20] -9.3%

C=C(C)C(=O)OCC1CO1 (stereo not drawn)
inactive: Potency [1] | Potency [2] | Potency [3] | Potency [4] | Potency [5] | Potency [6] | Potency [7] | Potency [8] | Potency [9] | Potency [10] | Potency [11] | Potency [12] | Potency [13] | Potency [14] | Potency [15] | Potency [16] | Potency [17] | Potency [18] | outcome [19] | max response [20] 4.24%

Nc1c(Cl)c(Cl)nc(C(=O)O)c1Cl
inactive: Potency [1] | Potency [2] | Potency [3] | Potency [4] | Potency [5] | Potency [6] | Potency [7] | Potency [8] | Potency [9] | Potency [10] | Potency [11] | Potency [12] | Potency [13] | Potency [14] | Potency [15] | Potency [16] | Potency [17] | Potency [18] | outcome [19] | max response [20] -3.97% and -1.67% and -10.4%

CCCCCCCC(=O)Cl
inactive: Potency [1] | Potency [2] | Potency [3] | Potency [4] | Potency [5] | Potency [6] | Potency [7] | Potency [8] | Potency [9] | Potency [10] | Potency [11] | Potency [12] | Potency [13] | Potency [14] | Potency [15] | Potency [16] | Potency [17] | Potency [18] | outcome [19] | max response [20] 17.7%

CC(C)(c1ccccc1)c1ccc(O)cc1
inactive: Potency [1] | Potency [2] | Potency [3] | Potency [4] | Potency [5] | Potency [6] | Potency [7] | Potency [8] | Potency [9] | Potency [10] | Potency [11] | Potency [12] | Potency [13] | Potency [14] | Potency [15] | Potency [16] | Potency [17] | Potency [18] | outcome [19] | max response [20] -3.65%

CN=C=S
inactive: Potency [1] | Potency [2] | Potency [3] | Potency [4] | Potency [5] | Potency [6] | Potency [7] | Potency [8] | Potency [9] | Potency [10] | Potency [11] | Potency [12] | Potency [13] | Potency [14] | Potency [15] | Potency [16] | Potency [17] | Potency [18] | outcome [19] | max response [20] 0.0175% and -8.56%

C=CCOC(C)=O
inactive: Potency [1] | Potency [2] | Potency [3] | Potency [4] | Potency [5] | Potency [6] | Potency [7] | Potency [8] | Potency [9] | Potency [10] | Potency [11] | Potency [12] | Potency [13] | Potency [14] | Potency [15] | Potency [16] | Potency [17] | Potency [18] | max response [20] 2.59%

C=CC(C)=O
inactive: Potency [1] | Potency [2] | Potency [3] | Potency [4] | Potency [5] | Potency [6] | Potency [7] | Potency [8] | Potency [9] | Potency [10] | Potency [11] | Potency [12] | Potency [13] | Potency [14] | Potency [15] | Potency [16] | Potency [17] | Potency [18] | outcome [19] | max response [20] 8.07%

c1ccc(OP(Oc2ccccc2)Oc2ccccc2)cc1
inactive: Potency [1] | Potency [2] | Potency [3] | Potency [4] | Potency [5] | Potency [6] | Potency [7] | Potency [8] | Potency [9] | Potency [10] | Potency [11] | Potency [12] | Potency [13] | Potency [14] | Potency [15] | Potency [16] | Potency [17] | Potency [18] | max response [20] 4.67% and -4.17%

C1CCC2CCCCC2C1 (stereo not drawn)
inactive: Potency [1] | Potency [2] | Potency [3] | Potency [4] | Potency [5] | Potency [6] | Potency [7] | Potency [8] | Potency [9] | Potency [10] | Potency [11] | Potency [12] | Potency [13] | Potency [14] | Potency [15] | Potency [16] | Potency [17] | Potency [18] | outcome [19] | max response [20] -5.58%

C=CCOC(=O)c1ccccc1N
inactive: Potency [1] | Potency [2] | Potency [3] | Potency [4] | Potency [5] | Potency [6] | Potency [7] | Potency [8] | Potency [9] | Potency [10] | Potency [11] | Potency [12] | Potency [13] | Potency [14] | Potency [15] | Potency [16] | Potency [17] | Potency [18] | outcome [19] | max response [20] 2.96%
